Source: PubChem BioAssay (NCI)
This is part of a sample that, as a whole, favours compounds with a hit. Of some 83,000 tested, about 20% had one in any assay.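 Single-dose data. Exposure time 48 hours. Values below 10 considered active.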 Activity calls are given as the source filed them.

These molecules were tested on HL-60(TB) leukemia (assay: NCI-60 one-dose screen, 48 h (100 = growth as untreated, 0 = no growth, -100 = all killed)). Conditions: 10 µM unless noted.

Compound	growth
Cc1ccc(C(=O)/C(=C\c2ccc([N+](=O)[O-])cc2)S(=O)Cc2ccc(F)cc2)cc1 (stereo not given)	-7.36% (active)
CC1=C(C(=O)n2c3ccccc3c3ccccc32)C(c2cccc([N+](=O)[O-])c2)C(C(=O)n2c3ccccc3c3ccccc32)=C(C)N1	91% (inactive)
c1nc2ccc(-c3cc4ccc5[nH]ncc5c4c4c3CCCC4)cc2[nH]1	30.9% (inactive)
COc1ccc(N2CCC(=S)NC2=S)cc1	99% (inactive)
O=C1C(Nc2ccc(Br)cc2)=C(I)C(=O)c2ncccc21	-43.2% (active)
CC(C)CCSC1=CC(=O)c2ccccc2C1=O	13.3% (inactive)
S=c1[nH]nc(Cc2ccccc2)c(=S)[nH]1	98.5% (inactive)
CC/C=C/[C@@H]1C=C[C@@H]2CCC[C@H]2[C@@H]1CC[C@H](O)[C@H](C)N	-61.6% (active)
Nc1ncnc2c1N=C(c1ccc3c(c1)OCO3)CC(c1cccc(Nc3ccnc4cc(C(F)(F)F)ccc34)c1)N2 (stereo not given)	92.9% (inactive)
O=[N+]([O-])c1ccc(C(Br)c2ccc([N+](=O)[O-])cc2)cc1	57.6% (inactive)
CC1(C)COB(OCC(C)(C)COB2OCC(C)(C)CO2)OC1	101% (inactive)
COc1c(B(O)O)cc(F)cc1-c1nc2ccc3[nH]ncc3c2c2c1CCCC2	-2.38% (active)
Cc1cc(C)nc(SC2=C(Nc3ccc(O)cc3)C(=O)N(Cc3ccccc3)C2=O)n1	60.6% [40 µM] (inactive)
CS(=O)(=O)Nc1ccc(Nc2c3ccccc3nc3cc(Cl)ccc23)cc1	-1.97% (active)
COc1ccc(C2=NNC(c3cc(Cc4ccc(O)c(C5CC(c6ccc(OC)cc6)=NN5)c4)ccc3O)C2)cc1 (stereo not given)	17.2% (inactive)
COc1ccccc1N(C(C)=O)C1=C(Cl)C(=O)c2ccccc2C1=O	-27.5% (active)
N#Cc1c(NC(=O)c2ccccc2)sc2c1CCC(=O)C2	-2.62% (active)
Cc1nc2sc(C(=O)Nc3cccc4ccccc34)c(N)c2cc1C(C)O (stereo not given)	-24.1% (active)
N#C/C(Sc1nc2sc3c(c2c(=O)n1Cc1ccccc1)CCCC3)=C1/SC=C(c2ccc(Cl)cc2)N1c1ccccc1	84.3% (inactive)
COc1ccc(/C=C/c2n[nH]c3ccc(N4CCOC4=O)cc23)cc1	-27.5% (active)

Compound	growth
CSc1cccc(NC(=O)Nc2nc3c(C)cccc3s2)c1	85.8% (inactive)
Nc1c(C(=O)Nc2cccc3ccccc23)sc2nc3c(cc12)CCCCCC3	-31% (active)
O=C(Cc1csc2nc(-c3ccc(Cl)cc3)cn12)N/N=C/c1ccccc1O	-3.5% (active)
CC(=S)NC(=O)C(=O)/C=C1/NC(=O)C(=O)S1	104% (inactive)
OCC1OC(O)C(O)C(O)C1O (stereo not given)	120% (inactive)
C=CC(=O)Nc1ccc2ncnc(Nc3cccc(NS(=O)(=O)CCC)c3Cl)c2c1	80.7% (inactive)
N#CCCN1C/C(=C/c2ccc(Br)cc2)C(=O)/C(=C/c2ccc(Br)cc2)C1	1.68% (active)
CN(C)CCCN1c2nc3ccccc3cc2Sc2cc3ccccc3nc21	43.9% (inactive)
COC(=O)[C@]12CC[C@@H](C)[C@H](C)[C@@H]1C1=CC[C@@H]3[C@@]4(C)C(C=O)=C[C@@](C)(COC(C)=O)[C@@H]4C(=O)C[C@@]3(C)[C@]1(C)CC2	29.8% (inactive)
CNC(=O)c1nn(C)c2c1C(C)(C)Cc1cnc(Nc3ccc(N4CCN(C)CC4)cc3)nc1-2	-27% (active)
COc1ccc2c(c1)C=CC(C#N)N2C(=O)c1ccccc1 (stereo not given)	-24.7% (active)
CC(=O)c1ccc2c(c1)CCc1ccccc1-2	126% (inactive)
COc1cc(-c2nn(-c3cccc(NC(=O)c4cccc(C(F)(F)F)c4)c3)cc2-c2ccncc2)ccc1Cl	1.93% (active)
COc1cc(/C=N/NC(=O)c2cnn3c2NC(c2ccccc2)C3)ccc1Oc1ccccc1 (stereo not given)	14.3% (inactive)
COc1ccc2cc(-c3ccc(-c4ccc(C(=N)N)s4)s3)ccc2c1	36.5% (inactive)
COc1cc(/C=N/N(C)C)ccc1O	86.5% (inactive)
CCCCC(CC)OC(=O)C(Br)CC (stereo not given)	99.6% (inactive)
NC(=N\N=C/c1ccccc1[N+](=O)[O-])/C(N)=N\N=C/c1ccccc1[N+](=O)[O-]	105% (inactive)
CCCCCCCCCCOC(c1ccccc1)c1ccccc1	81.4% (inactive)
CCN(CC)S(=O)(=O)c1ccc(NC(=O)CSc2nnc(C)n2-c2ccccc2)cc1	132% (inactive)
